Compound activity from PubChem BioAssay.
miR122 inh: miR-122 inhibition in Huh7 cells; Huh7 miR-122 Renilla luciferase sensor, 48 h; neutral wells = 0, positive control = 100; activation (reporter increase), % at 12.5 µM; actives 0.3% (n = 340,000); AID 602342;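 active = mean replicate activation score at least 90 and every replicate individually at or above 90; inconclusive = only one of the two criteria met; inactive = neither criterion met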;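 also: higher luciferase means less miR-122 activity so hits act as miR-122 inhibitors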
esBAF inh: SWI/SNF esBAF complex inhibition | mouse ES cells, Bmi1-luciferase knock-in reporter, 24 h; 100% = twice the neutral-well signal | reporter increase, % at 12.5 µM | actives 2% (n = 350,000) | AID 602393; in the data active = activation above about 40%; inconclusive = no clear call, values can overlap the other calls;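 also: a rise in the Bmi1 reporter signal indicates esBAF inhibition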
MITF act: activators of MITF-driven TRPM1 promoter activity in SK-MEL-5 cells; actives 0.75% (n = 300,000); activation, % at 12.5 µM; SK-MEL-5 TRPM1-promoter luciferase, 24 h; % of positive control, neutral wells = 0;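 active = mean activation of at least 80% with every replicate also reaching 80%; inconclusive = mean reaches 80% but some replicate falls short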
HIV Env fusion: HIV envelope-mediated fusion inhibition; HeLa-JRFL Env/CEM21 cell fusion, luciferase; actives 1.1% (n = 360,000); AID 651610; inhibition, % at 12.3 µM;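 active = mean replicate inhibition score of at least 50 and every replicate individually at or above 50; inconclusive = only one of the two criteria met; inactive = mean below 50 and not all replicates reaching 50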
Wnt act: Wnt/beta-catenin pathway activation. Wnt/beta-catenin reporter cell assay, activator, plate reader. activation, % at 9.35 µM. actives 1.2% (n = 300,000); in the data active = activation above about 30%, passing the limit was not always enough; inconclusive = no clear call, values can overlap the other calls
Numbers stand for hits; n = inactive; u = inconclusive; x = not tested or not shown; [ ] = another dose, or the depositor's remark. Compounds with a hit are over-represented: about 3.4% of the library has one in this group of screens.

SMILES	miR122 inh	esBAF inh	MITF act	HIV Env fusion	Wnt act
Cc1cc(C)n2ncc(/C(N)=N/OC(=O)c3ccccc3F)c2n1	x	x	u	n	38
C[C@H](CO)N1C[C@H](C)[C@@H](CN(C)Cc2ccc(Cl)c(Cl)c2)Oc2ccc(N(C)C)cc2CC1=O	n	n	x	n	x
C[C@@H]1CN([C@@H](C)CO)C(=O)c2cc(NS(=O)(=O)c3ccc(Cl)cc3)ccc2O[C@@H]1CN(C)S(C)(=O)=O	n	n	x	n	x
COc1cc(OC)c(C(=O)O/N=C(\N)c2ccccn2)cc1OC	n	n	n	n	n
O=C(Nc1cccc(Cl)c1)c1csc([C@H]2C[C@H](O)[C@@H](CO)O2)n1	n	64.6	x	n	u
COC(=O)Nc1ccc(S(=O)(=O)N2CCCc3ccccc32)cc1	n	n	n	59.0	x
COCC#Cc1cnc2c(c1)C(=O)N([C@@H](C)CO)C[C@@H](C)[C@H](CN(C)C(=O)C1CCC1)O2	n	n	x	n	x
C#CCN([C@H](/C=C/C1CC1)[C@@H](O)Cc1ccccc1)[C@@H]1C(=O)N2[C@@H]1SC(C)(C)[C@@H]2C(=O)OC	x	x	x	n	x
N#C[C@@H]1[C@H](c2ccc(C3=CCCCC3)cc2)[C@H](CO)N1C(=O)NC1CCCCC1	x	n	x	n	x
COc1ccc(C(=O)c2ccccc2)cc1	x	x	n	n	n
Oc1ccc(C2=NNC(c3ccc(O)cc3)=NN2)cc1	n	n	n	n	n
C=CCOC(=O)c1ccc(N2CCN(c3ccccc3)CC2)nc1	n	n	n	n	n
C[C@@H]1CCCCO[C@@H](CN(C)Cc2ccc(C(F)(F)F)cc2)[C@H](C)CN([C@H](C)CO)C(=O)c2cc(NC(=O)Nc3ccc(F)cc3)ccc2O1	n	n	x	60[16.7 µM]	x
Cc1csc(=N)n1-c1ccc(Cl)cc1	n	63	97	x	n
CCc1nnc(NC(=O)C23CC4CC(CC(C4)C2)C3)s1	n	55.6	n	n	n
CN(C)CCCNC(=O)C[C@@H]1C=C[C@H](NS(=O)(=O)c2ccc(F)cc2)[C@@H](CO)O1	x	n	x	n	x
O=C(C[C@@H]1C=C[C@@H](NC(=O)CC2CC2)[C@H](CO)O1)NCC(F)(F)F	x	n	x	x	x
COc1ccc(S(=O)(=O)N(C)C[C@@H]2Oc3c(NC(=O)Nc4c(C)noc4C)cccc3C(=O)N([C@H](C)CO)C[C@@H]2C)cc1	n	n	x	n	x
CC[C@]12c3[nH]c4ccccc4c3CCN1C(=O)C(CC(=O)NCC13CC4CC(CC(C4)C1)C3)C[C@@H]2C(=O)N1CCN(C(=O)C2CC2)CC1 (some centres undefined)	n	n	n	100	n
CCCNC(=O)N1CC2(CCN(S(=O)(=O)c3ccc(OC)cc3)CC2)c2c(n(C)c3cc(OC)ccc23)[C@@H]1CO	x	x	x	n	x
Cc1ccc(Oc2cnc3ccccc3n2)cc1	n	n	109	n	x
COc1ccc(S(=O)(=O)Nc2ccc3c(c2)CC(=O)N([C@@H](C)CO)C[C@H](C)[C@H](CN(C)S(=O)(=O)c2cccs2)O3)cc1	n	n	x	80[16.7 µM]	x
CC(=O)Nc1c(Cl)cc2c(c1Cl)Cc1ccccc1-2	n	x	n	n	n
CCN1CCc2c(sc(NC(=S)NC(=O)c3ccccc3)c2C#N)C1	n	x	n	x	x
CC1(C)Cc2c(sc(NC(=O)Nc3ccccc3)c2C(N)=O)CO1	x	54.7	x	n	n
SMILES	miR122 inh	esBAF inh	MITF act	HIV Env fusion	Wnt act
COC1=C(C)C(=O)C2=C(C1=O)C1C3CC4=C(C(=O)C(OC)=C(C)C4=O)C(CNC(=O)C(C)=O)N3C(C#N)C(C2)N1C (centres undefined)	n	x	x	64	n
COCCNC(=O)c1ccc2c(c1)nc(C)n2-c1cccc(Cl)c1	n	n	n	n	n
CCOc1ccc(/C(O)=C2/C(=O)C(=O)N(CCCn3ccnc3)C2c2cccs2)cc1Cl (centres undefined)	n	56.1	x	n	n
Cc1ccc(NC(=S)c2ccc3ccccc3n2)c(C)c1	n	53	n	n	n
O=C(CNCC1CCCCC1)Nc1ccccc1N1CCCCC1	n	n	x	75	n
COC(=O)COc1ccc2cc(-c3ccc(OC)cc3)c(=O)oc2c1	n	n	n	n	n
Cc1cc(C)nc(SCC(=O)N/N=C\C(Br)=C\c2ccccc2)n1	x	x	n	n	n
COc1cc(Cl)ccc1OCc1cc(C(=O)NCC(C)(C)N2CCOCC2)no1	n	n	n	n	n
C=CCn1c(SCC(=O)NCc2ccco2)nc2sc3c(c2c1=O)CCCC3	n	n	n	x	x
CCC(=O)Nc1ccc(-c2ccc(N3CCC(C)CC3)nn2)cc1	x	48	89	x	x
CN(C)c1nc(NCc2ccccc2)nc(SCC(=O)Nc2ccc(Cl)c(Cl)c2)n1	n	n	n	57	x
Cc1ccc(OCCCCNC(C)c2ccccc2)c(C)c1 (centres undefined)	n	n	x	96	n
COC(=O)c1c(NC(=O)CN2CCC3(O)CCCCC3C2c2cc(OC)ccc2OC)sc(C)c1C (centres undefined)	x	x	n	90.6	x
C[C@@H]1CN([C@H](C)CO)C(=O)c2cc(NC(=O)Cn3cnnn3)ccc2O[C@H]1CN(C)S(=O)(=O)c1cccs1	n	n	x	x	x
Cc1ccc(NC(=O)c2cc3ccccc3cc2O)cc1	n	43.9	n	n	46.4
CC(C)(C)NC(=O)C(c1ccccc1)N(Cc1cccs1)C(=O)c1csnn1 (centres undefined)	n	n	n	72	x
COc1ccc(CNC(=O)c2ccc(C(C)C)cc2)cc1	x	x	104	n	n
O=C(Nc1cccs1)Nc1ccccc1Cl	n	44	n	x	x
COc1ccccc1-c1nc(COc2ccc(Cl)cc2Cl)no1	x	x	149	n	54
CCN1C(=O)[C@H]2[C@H]3CN=C(SCc4ccc(Cl)cc4)N3[C@@](CC)(C(=O)OC)[C@H]2C1=O	n	n	n	69	n
O=C(CSc1nnc(-c2ccncc2)o1)Nc1cccc(F)c1	x	56	n	n	n
Cc1ccc(N(C(=O)c2csnn2)C(C(=O)NC(C)(C)C)c2ccncc2)cc1 (centres undefined)	x	n	n	x	n
O=C(CSc1nc2ccccc2c(=O)n1NC(=O)c1ccccc1)c1ccc(Cl)cc1	n	n	n	n	32.3
C[C@H](CO)N1C[C@H](C)[C@@H](CN(C)C(=O)C2CC2)Oc2ncc(C3=CCCC3)cc2C1=O	n	x	x	n	x
CC(C)=NNc1ncnc2nc[nH]c12	n	x	x	n	n
SMILES	miR122 inh	esBAF inh	MITF act	HIV Env fusion	Wnt act
Cc1c(C(=O)Nc2ccncc2)oc2ccccc12	n	n	x	n	n
COc1ccccc1NC(=O)N1C[C@@H]2[C@H](c3ccccc31)[C@H](CO)N2C(=O)C1CCCC1	n	n	x	x	x
CCOc1ccc(S(=O)(=O)/N=C(/Nc2ccc(C)c(S(=O)(=O)N3CCOCC3)c2)c2ccccc2)cc1	107	n	n	x	n
O=C(CN1C(=O)c2ccccc2S1(=O)=O)c1ccc(F)cc1	n	x	x	u	n
CCS(=O)(=O)NCC[C@H]1CC[C@H](NS(=O)(=O)c2cccc(F)c2)[C@H](CO)O1	x	n	x	n	x
Cc1ccc2c(Cl)c(C(=O)Nc3cccnc3)sc2c1	n	55	95	n	x
CC(C)CC#Cc1cnc2c(c1)C(=O)N([C@H](C)CO)C[C@@H](C)[C@@H](CN(C)Cc1cncnc1)O2	n	n	x	n	x
COc1ccc(-c2ccc(SCC(=O)N3CC(=O)Nc4ccccc43)nn2)cc1	n	49	n	n	n
